PubChem BioAssay AID2061320 (National Center for Advancing Translational Sciences (NCATS), 2025)
Results filed as inconclusive are left out. Active and inactive are the calls of the source. Calls come from the whole dose curve; as a rule, active = well fitted inhibition curve with a large enough effect; inconclusive = small, poorly fitted or top-dose-only effect; inactive = flat fitted curve, though single readings scatter.

Experiment: Identification of antibody-drug conjugate (ADC) payloads which are substrates of ATP-binding cassette drug efflux transporters: ABCG2-H460-MX20 cell line
Settings: H460-MX20 (ABCG2) viability, CellTiter-Glo, 48 h; series mostly up to 28.7 µM
Source text: Antibody-drug conjugates (ADCs) feature an antibody recognizing a specific protein joined to a potent toxic payload. Numerous antibody-drug conjugates have received FDA approval; however, clinical resistance arises. Resistance mechanisms include decreased expression or mutation of the antibody target, impaired payload release, or increased expression of ATP-binding cassette (ABC) efflux transporters associated with multidrug resistance. We therefore sought to characterize the interaction of ABC multidrug transporters with ADC payloads. We performed a high-throughput screen with 27 common ADC payloads using cells lines expressing ABC transporters P-glycoprotein (P-gp, encoded by ABCB1) or ABCG2 (encoded by ABCG2). Confirmatory assays were also performed using cells transfected to express P-gp, ABCG2, or MRP1 (encoded by ABCC1). Several commonly used ADC payloads were substrates of P-gp, including calicheamicin gamma1, monomethyl auristatin E, DM1, and DM4. All the pyrrolobenzodiazepines tested - SJG136, SGD-1882, SG2057, and SG3199 - were substrates of P-gp, ABCG2, and MRP1. […] These findings highlight the risk of transporter-mediated resistance with certain ADC payloads and underscore the importance of selecting payloads that evade ABC transporter recognition in future ADC development.
HEK-293 cells were transfected with empty vector (pcDNA) or vector containing the human ABCB1 (MDR-19), ABCG2 (R-5), or ABCC1 gene (MRP1) and were maintained in EMEM with 2 mg/mL G418 added to maintain transporter expression. The HeLa derivative KB-3-1 and the P-gp overexpressing KB-8-5-11 subline were maintained in DMEM; KB-8-5-11 additionally received 100 ng/mL colchicine. H460 parental cells were obtained from the Division of Cancer Treatment and Diagnosis Tumor Repository, National Cancer Institute at Frederick, MD and were cultured in RPMI. The ABCG2 expressing subline H460 MX20 was generated by selecting H460 cells in 20 nM mitoxantrone. Media in all cases was supplemented with 10% FBS and 1% penicillin-streptomycin. We explored 27 common ADC payloads, in two orthogonal, paired cell line sets-a drug selected and transfected set for each transporter--to identify substrates of the ABC transporters P-gp and ABCG2. Compounds were sourced from Levena Biopharma (San Diego, CA), Selleck Chem (Houston, TX), ChemieTek (Indianapolis, IN), or Microsource Discovery Systems (Gaylordsville, CT). Screening was performed as previously described. Briefly, cells were plated at a density of 500 cells/well in 1536 well plates with compounds added using a 1536-head pin tool (Kalypsys, San Diego CA). Cells were incubated with cytotoxic drugs and processed with CellTiter Glo reagent (Promega, Madison, WI) to determine viability after 48 hours. P-gp substrates were identified by comparing compound activity between paired sets of low-expressing (sensitive) and over-expressing (resistant) cell lines.

For `COc1cccc2c1C(=O)c1c(O)c3c(c(O)c1C2=O)C[C@@](O)(C(=O)CO)CC3OC1CC(N2CCOC(OC)C2)C(O)C(C)O1` (stereo partly specified), which Potency is on record?
The Potency was 8.4 nM (active).

Which Potency does the source give for `CC[C@H](C)[C@@H]1NC(=O)CNC(=O)[C@H]2Cc3c([nH]c4cc(O)ccc34)S(=O)C[C@H](NC(=O)CNC1=O)C(=O)N[C@@H](CC(N)=O)C(=O)N1C[C@H](O)C[C@H]1C(=O)N[C@@H]([C@@H](C)[C@@H](O)CO)C(=O)N2` (stereo partly specified) here?
The Potency was 1060 nM (active).

With `CC[C@H](C)[C@H](NC(=O)[C@H]1CCCCN1C)C(=O)N(C)[C@H](C[C@@H](OC(C)=O)c1nc(C(=O)N[C@@H](Cc2ccccc2)C[C@H](C)C(=O)O)cs1)C(C)C` as the compound, how does the Potency read?
The Potency was “inactive”.

For `COc1cc2cc(c1Cl)N(C)C(=O)C[C@H](OC(=O)[C@H](C)N(C)C(=O)CCS)[C@]1(C)OC1[C@H](C)C1C[C@@](O)(NC(=O)O1)[C@H](OC)/C=C/C=C(\C)C2` (stereo partly specified), which Potency is on record?
The Potency was 15000 nM (active).

Which Potency does the source give for `COc1cc2cc(C(=O)N3C[C@@H](CCl)c4c3cc(O)c3ccccc43)[nH]c2c(OC)c1OC` here?
The Potency was 2.1 nM (active).

For `CC[C@H](C)[C@@H]([C@@H](CC(=O)N1CCC[C@H]1[C@H](OC)[C@@H](C)C(=O)N[C@H](C)[C@@H](O)c1ccccc1)OC)N(C)C(=O)[C@@H](NC(=O)[C@H](C(C)C)N(C)C)C(C)C`, which Potency is on record?
The Potency was 598 nM (active).
